Among the data in PubChem BioAssay (NCATS) are Potency and activity change, negative = inhibition values, retold here.

Molecules are shown by their SMILES. Records with an inconclusive call do not appear. A number with no mark means an inactive call. Activity calls are given as the source filed them. The call rests on the fitted dose curve; in most records, active means well fitted inhibition curve with a large enough effect; inconclusive means small, poorly fitted or top-dose-only effect; inactive means no such curve, though single readings can be large or run the other way.

In test [1] the test system is Zika virus NS2B-NS3 protease (unlinked complex). Description: Primary screen GU Rhodamine qHTS for Zika virus inhibitors: Unlinked NS2B-NS3 protease assay (AID 1347159). Further: nearly all actives have a fitted effect of over 60% in size. The gist of the method: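 Noncovalent NS2B hydrophilic domain/NS3 protease complex (25 nM final) in 10 mM Tris-HCl pH 8.0, 0.01% Tween 20, preincubated 15 min with compounds (up to 114 microM), then 1.5 microM Rhodamine110 substrate. Fluorescence change over 15 min fitted to 4-parameter Hill.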

The subject of test [2] is Zika virus NS2B-NS3 protease (linked construct). Description: Primary screen NINDS Rhodamine qHTS for Zika virus inhibitors (AID 1347160). Further: nearly all actives have a fitted effect of over 55% in size. The gist of the method:
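Purified NS2B-NS3 protease with the NS2B hydrophilic domain joined by a flexible linker (25 nM) in 10 mM Tris-HCl pH 8.0, 0.01% Tween 20, preincubated 15 min at RT with compound; Rhodamine110 peptide substrate 1.5 µM; fluorescence change over 15 min; 4-parameter Hill fit.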
On the % scale 0 is the no-effect control and ±100 the full control effect; potency means the concentration at half of the fitted maximal effect.

On to `O=C(NCc1ccc(OC(F)(F)F)cc1)C1c2ccccc2C(=O)N1C1CCOCC1` (stereo not drawn), for which the Potency result in test [1] and in test [2] was “inactive” throughout.
Regarding `CC(C)CC1(C(=O)OCc2ccc(O[C@@H]3O[C@H](CO)[C@@H](O)[C@H](O)[C@H]3O)cc2)CC(=O)OC(C(=O)O)CC(=O)OCC2OC(O1)C(OC(=O)/C=C/c1ccc(O)cc1)C(O)C2O` (stereo partly drawn), the Potency result in test [1] and in test [2] was “inactive” in each case.
Take `COC1(CC(C)C)NC(=O)C(O)(Cc2ccccc2)NC1=O` (stereo not drawn): the Potency result in test [1] and in test [2] was “inactive” throughout.
Turning to `COC(=O)C1=CO[C@@H](O[C@@H]2O[C@H](CO)[C@@H](O)[C@H](O)[C@H]2O)[C@@H]2[C@@H](C(=O)OC)[C@@H](O)C(O)[C@H]12` (stereo partly drawn), the Potency result in test [1] and in test [2] was “inactive” in each case.
In the case of `O=C(/C=C/c1ccc(O)cc1)O[C@H]1[C@@H]2C=CO[C@@H](O[C@@H]3O[C@H](CO)[C@@H](O)[C@H](O)[C@H]3O)[C@@H]2[C@@]2(CO)O[C@@H]12`, the Potency entry in test [1] and in test [2] was “inactive” in each case.
For the compound `C[C@@H]1O[C@@H](O[C@H]2[C@H](OC(C#N)c3ccc(O)cc3)O[C@H](CO)[C@@H](O)[C@@H]2O)[C@H](O)[C@H](O)[C@H]1O` (stereo partly drawn), the Potency result in test [1] and in test [2] was “inactive” throughout.
`OC[C@H]1O[C@@H](n2cnc3c2NC=NC[C@H]3O)C[C@@H]1O`: the Potency entry in test [1] and in test [2] was “inactive” throughout.
As to `CN(NC(=O)CC(=O)NN(C)C(=S)c1ccccc1)C(=S)c1ccccc1`, the Potency entry in test [1] and in test [2] was “inactive” throughout.
`COC1=CC(=O)O[C@@H](/C=C/c2ccccc2)[C@@H]1O`: the Potency entry in test [1] and in test [2] was “inactive” in each case.
On to `CCOc1cc2ncc(C#N)c(Nc3ccc(OCc4ccccn4)c(Cl)c3)c2cc1NC(=O)/C=C/CN(C)C`, for which the Potency result in test [1] and in test [2] was “inactive” throughout.
For `CC1=CC(=O)C[C@H]2[C@@H]1CC[C@@H](C)[C@]21CO[C@H](c2ccoc2)C1=O`, the Potency entry in test [1] and in test [2] was “inactive” throughout.
As to `Clc1ccc(CN[C@H]2CCN(c3ncc(Br)cn3)C2)c(Cl)c1`, the Potency entry in test [1] and in test [2] was “inactive” in each case.
On to `O=C(OCc1cccc(O)c1O[C@@H]1O[C@H](CO)[C@@H](O)[C@H](O)[C@H]1O)C1(O)C(=O)C2C=CC1C1C=CC(=O)C(O)(C(=O)OCc3cccc(O)c3O[C@@H]3O[C@H](CO)[C@@H](O)[C@H](O)[C@H]3O)C21` (stereo partly drawn), for which the Potency entry in test [1] and in test [2] was “inactive” in each case.
As to `C/C1=C\C[C@H](O[C@@H]2O[C@H](CO)[C@@H](O)[C@H](O)[C@H]2O)/C(C)=C/[C@H]2OC(=O)[C@H](C)[C@@H]2CC1`, the Potency entry in test [1] and in test [2] was “inactive” throughout.
Consider `Cc1cccc(-c2[nH]c(CNc3ccccc3F)nc2-c2ccc3ncnn3c2)n1`, for which the Potency entry in test [1] and in test [2] was “inactive” each time.
`O=C(O)c1n[nH]c2c1C[C@H]1C[C@@H]21`: the Potency result in test [1] and in test [2] was “inactive” throughout.
Consider `COC(=O)[C@@]1(O)C=CC[C@@H]2[C@@]3(C)C[C@@H](c4ccoc4)OC(=O)[C@H]3CC[C@]21C`, for which the Potency entry in test [1] and in test [2] was “inactive” in each case.
For `C=CC(C)(O)CO[C@@H]1O[C@H](CO)[C@@H](O)[C@H](O)[C@H]1O` (stereo partly drawn), the Potency entry in test [1] and in test [2] was “inactive” each time.
For `CC1=C(C)C(=O)OC(C(C)(O)C2CCC3C4CC=C5CC(OC6OC(COC7OC(CO)C(O)C(O)C7O)C(O)C(O)C6O)CC(O)C5(C)C4CCC32C)C1` (stereo not drawn), the Potency result in test [1] and in test [2] was “inactive” each time.
For the compound `CC1CCC2(C(=O)OC3OC(COC4OC(CO)C(O)C(O)C4O)C(O)C(O)C3O)CCC3(C)C(=CCC4C5(C)CCC(O)C(C)(C(=O)O)C5CCC43C)C2C1(C)O` (stereo not drawn), the Potency result in test [1] and in test [2] was “inactive” throughout.
Take `O=C(NC[C@H](O)CN1CCc2ccccc2C1)c1cc(NC2COC2)ncn1`: the Potency entry in test [1] and in test [2] was “inactive” each time.
Turning to `Cn1c(=O)c2nc(/C=C/c3cccc(Cl)c3)n(C)c2n(C)c1=O`, the Potency entry in test [1] and in test [2] was “inactive” throughout.
As to `CC1=C2CC3OC3(C)CCC3OC3(C)CC2OC1=O` (stereo not drawn), the Potency result in test [1] and in test [2] was “inactive” throughout.
As for `COc1cc(O[C@@H]2O[C@H](CO)[C@@H](O)[C@H](O)[C@H]2O)c(CCC(=O)OC[C@H]2O[C@@H](Oc3cc(OC)c(C4OC(=O)C(C)(O)C4O)cc3CCC(=O)O)[C@H](O)[C@@H](O)[C@@H]2O)cc1C1OC(=O)C(C)(O)C1O` (stereo partly drawn), the Potency result in test [1] and in test [2] was “inactive” in each case.
For `CC[C@H]1OC(=O)[C@H](C)[C@@H](O[C@H]2C[C@@](C)(OC)[C@@H](O)[C@H](C)O2)[C@H](C)[C@@H](O[C@@H]2O[C@H](C)C[C@H](N(C)C)[C@H]2O)[C@@](C)(O)C[C@@H](C)[C@@H]2N[C@@H](COCCOC)OC([C@H]2C)[C@]1(C)O`, the Potency result in test [1] and in test [2] was “inactive” throughout.
For `O=C1C[C@@H](c2ccc(O)cc2)Oc2cc(O)ccc21`, the Potency entry in test [1] and in test [2] was “inactive” throughout.
As for `CC1OC(O[C@H]2[C@@H](O)C[C@@]3(C)C([C@H](O)C[C@]4(C)C3CC=C3C5CC(C)(C)CC[C@]5(C(=O)OC5OC(CO)C(O)C(O)C5OC5OCC(OC6OCC(OC7OCC(O)C(O)C7O)C(O)C6O)C(OC6OCC(O)(CO)C6O)C5O)CC[C@]34C)[C@]2(C)CO)C(O)C(O)C1O` (stereo partly drawn), the activity change, negative = inhibition in test [1] was 27.1% [at 19.1 µM]; in test [2], -1.39% [at 10.7 µM].
As for `CO/N=C(/C(=O)N[C@@H]1C(=O)N2C(C(=O)O)=C(CSC(=O)c3ccco3)CS[C@H]12)c1csc(N)n1`, the Potency in test [1] is 35.5 µM (active); in test [2] it was 25.1 µM (active).
In the case of `CCC(CCO[C@@H]1O[C@H](CO[C@H]2OC[C@](O)(CO)[C@H]2O)[C@@H](O)[C@H](O)[C@H]1O)C(C)(C)O` (stereo partly drawn), the Potency entry in test [1] and in test [2] was “inactive” in each case.
